The source of these data is PubChem BioAssay (EPA / NIEHS).

Each structure is given as a SMILES string. Activity calls are given as the source filed them. How the source made its calls: active means hit-call score of the fitted dose curve at least 0.9, where 1 is the maximum; inactive means score below 0.9.

Common to all, as to details: mRNA level, 48 h; actives raise or lower the signal
Read-out in experiment [1]: Tumor necrosis factor receptor superfamily member 6 (Homo sapiens) (UniProt P25445)
Briefly: LTEA_HepaRG_FAS: Life Technologies and Expression Analysis (LTEA) Assay for Fas cell surface death receptor (FAS) using HepaRG (AID 2283447). In outline:
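FAS transcript level was measured by TaqMan qRT-PCR against three housekeeping genes after 48 h chemical exposure. Cells were HepaRG, 0.5% DMSO vehicle, with a top concentration of 100 uM and half-log dilutions over eight points, in duplicate.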

Read-out in experiment [2]: Fatty acid synthase (Homo sapiens) (UniProt P49327)
In words: LTEA_HepaRG_FASN: Life Technologies and Expression Analysis (LTEA) Assay for Fatty Acid Synthase (FASN) using HepaRG (AID 2283448). A digest of the protocol: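 Transcript-level assay: HepaRG liver cells are treated for 48 h across an eight-point range topping at 100 uM, and FASN mRNA, normalized to three housekeeping genes, is compared with DMSO controls in both directions.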

Read-out in experiment [3]: Cyclin D2 (CCND2), CCND2 (gene 894)
In words: LTEA_HepaRG_CCND2: Life Technologies and Expression Analysis (LTEA) Assay for Cyclin D2 (CCND2) using HepaRG (AID 2283449). In outline: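 Read-out is CCND2 mRNA level measured by qRT-PCR in human HepaRG liver cells and normalised to three housekeeping genes. Chemicals were applied for 48 h at up to 100 uM, with gain or loss fitted relative to 0.5% DMSO.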

Read-out in experiment [4]: Cyclin Dependent Kinase Inhibitor 1A (CDKN1A), CDKN1A (gene 1026)
In words: LTEA_HepaRG_CDKN1A: Life Technologies and Expression Analysis (LTEA) Assay for Cyclin Dependent Kinase Inhibitor 1A (CDKN1A) using HepaRG (AID 2283450). In outline:
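Differentiated HepaRG cells in serum-free induction medium, exposed 48 h in duplicate to eight half-log concentrations up to 100 uM in 0.5% DMSO. mRNA measured by TaqMan qRT-PCR, normalized to ACTB, GAPDH, POLR2A; bidirectional fit versus DMSO.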

Read-out in experiment [5]: catalase (CAT), CAT (gene 847)
Briefly: LTEA_HepaRG_CAT: Life Technologies and Expression Analysis (LTEA) Assay for catalase (CAT) using HepaRG (AID 2283452).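 On AC50: TaqMan qRT-PCR signal normalized to ACTB GAPDH and POLR2A housekeeping genes.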 A digest of the protocol: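 Expression of CAT was quantified by TaqMan qRT-PCR with ACTB/GAPDH/POLR2A normalization after 48 h chemical exposure of HepaRG. Eight-point half-log series, top 100 uM, in 0.5% DMSO; gain or loss fitted against vehicle.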

Read-out in experiment [6]: flavin-containing dimethylaniline monooxygenases 3 (FMO3), FMO3 (gene 2328)
Briefly: LTEA_HepaRG_FMO3: Life Technologies and Expression Analysis (LTEA) Assay for flavin-containing dimethylaniline monooxygenases 3 (FMO3) using HepaRG (AID 2283453).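 On AC50: FMO3 transcript by TaqMan qRT-PCR normalized to ACTB GAPDH and POLR2A.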 A digest of the protocol: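 HepaRG, 48 h exposure, 8-pt half-log series from 100 uM, 0.5% DMSO vehicle, duplicates; FMO3 transcript by Fluidigm TaqMan qRT-PCR, housekeeping-normalized; gain/loss fit vs DMSO.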

Read-out in experiment [7]: CFLAR gene, CFLAR (gene 8837)
In words: LTEA_HepaRG_CFLAR: Life Technologies and Expression Analysis (LTEA) Assay for CFLAR gene using HepaRG (AID 2283455). In outline: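 HepaRG, 48 h exposure, 8-pt conc-response (100 uM top, half-log), 0.5% DMSO vehicle, duplicates. CFLAR expression by qRT-PCR; ACTB/GAPDH/POLR2A normalization; gain or loss fit vs DMSO baseline.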

Read-out in experiment [8]: Forkhead box O1 (FOXO1), FOXO1 (gene 2308)
In words: LTEA_HepaRG_FOXO1: Life Technologies and Expression Analysis (LTEA) Assay for Forkhead box O1 (FOXO1) using HepaRG (AID 2283456). A digest of the protocol:
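Readout is FOXO1 transcript level by multiplexed qRT-PCR against three housekeeping genes, curve-fitted in both directions relative to 0.5% DMSO vehicle. Human HepaRG cultures received chemicals for 48 h, up to 100 uM in half-log steps.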

Read-out in experiment [9]: growth arrest and DNA damage 45 (GADD45A), GADD45A (gene 1647)
Briefly: LTEA_HepaRG_GADD45A: Life Technologies and Expression Analysis (LTEA) Assay for growth arrest and DNA damage 45 (GADD45A) using HepaRG (AID 2283458). A digest of the protocol: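 Human HepaRG liver cells are treated in duplicate for 48 h with chemicals in 0.5% DMSO, highest concentration 100 uM. Expression is read by qRT-PCR and analyzed in both directions against vehicle.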

Read-out in experiment [10]: Forkhead box O3 (FOXO3), FOXO3 (gene 2309)
Briefly: LTEA_HepaRG_FOXO3: Life Technologies and Expression Analysis (LTEA) Assay for Forkhead box O3 (FOXO3) using HepaRG (AID 2283459). A digest of the protocol:
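HepaRG, 48 h post-dose; 8 conc., half-log from 100 uM, 0.5% DMSO, duplicates; serum-free induction medium. Readout: FOXO3 mRNA, TaqMan qRT-PCR, housekeeping-normalized. Bidirectional curve fit vs DMSO baseline.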

Read-out in experiment [11]: ABC Transporter (ABCB1), ABCB1 (gene 5243)
In words: LTEA_HepaRG_ABCB1: Life Technologies and Expression Analysis (LTEA) Assay for ABC Transporter (ABCB1) using HepaRG (AID 2283460). A digest of the protocol: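 Expression of ABCB1 was quantified by qRT-PCR against three housekeeping genes after human HepaRG cultures received test chemicals for 48 hours. Concentrations spanned eight half-log steps topping at 100 uM in 0.5% DMSO; gain or loss of signal was fitted relative to vehicle.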

Read-out in experiment [12]: growth arrest and DNA damage 45 (GADD45B), GADD45B (gene 4616)
Briefly: LTEA_HepaRG_GADD45B: Life Technologies and Expression Analysis (LTEA) Assay for growth arrest and DNA damage 45 (GADD45B) using HepaRG (AID 2283461). In outline:
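Differentiated human HepaRG cells in serum-free induction medium exposed 48 h in duplicate to eight concentrations, top 100 uM, half-log steps, 0.5% DMSO. GADD45B mRNA by TaqMan qRT-PCR, normalized to ACTB, GAPDH, POLR2A; bidirectional fit versus DMSO.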

Read-out in experiment [13]: ABC Transporter (ABCC3), ABCC3 (gene 8714)
Briefly: LTEA_HepaRG_ABCC3: Life Technologies and Expression Analysis (LTEA) Assay for ABC Transporter (ABCC3) using HepaRG (AID 2283462). In outline: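 Differentiated human HepaRG cells exposed 48 h in serum-free induction medium, 0.5% DMSO vehicle, 8-point half-log series to 100 uM in duplicate. ABCC3 mRNA by qRT-PCR, normalised to ACTB, GAPDH, POLR2A; bidirectional fit vs DMSO.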

Read-out in experiment [14]: Broad substrate specificity ATP-binding cassette transporter ABCG2 (Homo sapiens) (UniProt Q9UNQ0)
Briefly: LTEA_HepaRG_ABCG2: Life Technologies and Expression Analysis (LTEA) Assay for ABC Transporter (ABCG2) using HepaRG (AID 2283465). A digest of the protocol:
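Read-out is ABCG2 mRNA induction or loss quantified by qRT-PCR after 48 h chemical treatment of human HepaRG cells, normalized to three housekeeping genes. Concentrations reached 100 uM top in half-log steps; fitting was bidirectional against 0.5% DMSO.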

Read-out in experiment [15]: Cytochrome P450 (CYP1A1), CYP1A1 (gene 1543)
Briefly: LTEA_HepaRG_CYP1A1: Life Technologies and Expression Analysis (LTEA) Assay for Cytochrome P450 (CYP1A1) using HepaRG (AID 2283454). A digest of the protocol:
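Differentiated human HepaRG cells, after 48 h plating, exposed in duplicate for 48 h in serum-free induction medium to 8 half-log concentrations up to 100 uM in 0.5% DMSO. CYP1A1 mRNA by qRT-PCR, normalized to ACTB/GAPDH/POLR2A; bidirectional fit versus DMSO.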

Read-out in experiment [16]: ABC Transporter (ABCB11), ABCB11 (gene 8647)
In words: LTEA_HepaRG_ABCB11: Life Technologies and Expression Analysis (LTEA) Assay for ABC Transporter (ABCB11) using HepaRG (AID 2283463). A digest of the protocol:
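ABCB11 transcript levels are read by Fluidigm TaqMan qRT-PCR after 48 h chemical treatment of human HepaRG cells. Concentrations span 100 uM downward in half-log steps with 0.5% DMSO; gain or loss is fitted against DMSO controls.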

Read-out in experiment [17]: Cyclin D1 (CCND1), CCND1 (gene 595)
In words: LTEA_HepaRG_CCND1: Life Technologies and Expression Analysis (LTEA) Assay for Cyclin D1 (CCND1) using HepaRG (AID 2283451). A digest of the protocol:
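Differentiated HepaRG cells exposed 48 h in serum-free induction medium to eight half-log concentrations from 100 uM top, 0.5% DMSO, duplicates. CCND1 mRNA measured by Fluidigm TaqMan qRT-PCR, normalised to ACTB, GAPDH, POLR2A; bidirectional fit.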

Read-out in experiment [18]: ABC Transporter (ABCC2), ABCC2 (gene 1244)
In words: LTEA_HepaRG_ABCC2: Life Technologies and Expression Analysis (LTEA) Assay for ABC Transporter (ABCC2) using HepaRG (AID 2283464). In outline:
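Differentiated HepaRG cells in serum-free induction medium exposed 48 h to eight half-log concentrations up to 100 uM, 0.5% DMSO, in duplicate. ABCC2 mRNA measured by qRT-PCR (TaqMan, Fluidigm), normalized to ACTB, GAPDH and POLR2A. Fitted in both directions against DMSO.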

Sequence of Broad substrate specificity ATP-binding cassette transporter ABCG2 (Homo sapiens) (Q9UNQ0 whole entry, looked up): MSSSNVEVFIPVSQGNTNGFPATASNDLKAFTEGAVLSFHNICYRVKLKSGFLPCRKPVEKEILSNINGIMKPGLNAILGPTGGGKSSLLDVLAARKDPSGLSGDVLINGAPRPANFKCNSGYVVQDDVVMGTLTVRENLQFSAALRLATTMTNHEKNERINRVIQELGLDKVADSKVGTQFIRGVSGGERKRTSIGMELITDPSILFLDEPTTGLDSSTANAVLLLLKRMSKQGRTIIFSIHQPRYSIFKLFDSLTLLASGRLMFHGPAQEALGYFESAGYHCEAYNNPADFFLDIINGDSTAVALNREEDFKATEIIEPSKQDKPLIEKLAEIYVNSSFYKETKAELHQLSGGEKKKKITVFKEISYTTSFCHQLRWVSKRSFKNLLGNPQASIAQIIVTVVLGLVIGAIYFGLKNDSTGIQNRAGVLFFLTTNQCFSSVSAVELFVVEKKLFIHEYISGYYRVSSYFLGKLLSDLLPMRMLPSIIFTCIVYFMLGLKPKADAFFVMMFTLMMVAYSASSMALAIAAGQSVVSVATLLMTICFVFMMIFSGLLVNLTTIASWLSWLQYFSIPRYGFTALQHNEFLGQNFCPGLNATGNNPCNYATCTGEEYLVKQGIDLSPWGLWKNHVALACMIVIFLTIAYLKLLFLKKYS
Sequence of Fatty acid synthase (Homo sapiens) (P49327 whole entry, looked up): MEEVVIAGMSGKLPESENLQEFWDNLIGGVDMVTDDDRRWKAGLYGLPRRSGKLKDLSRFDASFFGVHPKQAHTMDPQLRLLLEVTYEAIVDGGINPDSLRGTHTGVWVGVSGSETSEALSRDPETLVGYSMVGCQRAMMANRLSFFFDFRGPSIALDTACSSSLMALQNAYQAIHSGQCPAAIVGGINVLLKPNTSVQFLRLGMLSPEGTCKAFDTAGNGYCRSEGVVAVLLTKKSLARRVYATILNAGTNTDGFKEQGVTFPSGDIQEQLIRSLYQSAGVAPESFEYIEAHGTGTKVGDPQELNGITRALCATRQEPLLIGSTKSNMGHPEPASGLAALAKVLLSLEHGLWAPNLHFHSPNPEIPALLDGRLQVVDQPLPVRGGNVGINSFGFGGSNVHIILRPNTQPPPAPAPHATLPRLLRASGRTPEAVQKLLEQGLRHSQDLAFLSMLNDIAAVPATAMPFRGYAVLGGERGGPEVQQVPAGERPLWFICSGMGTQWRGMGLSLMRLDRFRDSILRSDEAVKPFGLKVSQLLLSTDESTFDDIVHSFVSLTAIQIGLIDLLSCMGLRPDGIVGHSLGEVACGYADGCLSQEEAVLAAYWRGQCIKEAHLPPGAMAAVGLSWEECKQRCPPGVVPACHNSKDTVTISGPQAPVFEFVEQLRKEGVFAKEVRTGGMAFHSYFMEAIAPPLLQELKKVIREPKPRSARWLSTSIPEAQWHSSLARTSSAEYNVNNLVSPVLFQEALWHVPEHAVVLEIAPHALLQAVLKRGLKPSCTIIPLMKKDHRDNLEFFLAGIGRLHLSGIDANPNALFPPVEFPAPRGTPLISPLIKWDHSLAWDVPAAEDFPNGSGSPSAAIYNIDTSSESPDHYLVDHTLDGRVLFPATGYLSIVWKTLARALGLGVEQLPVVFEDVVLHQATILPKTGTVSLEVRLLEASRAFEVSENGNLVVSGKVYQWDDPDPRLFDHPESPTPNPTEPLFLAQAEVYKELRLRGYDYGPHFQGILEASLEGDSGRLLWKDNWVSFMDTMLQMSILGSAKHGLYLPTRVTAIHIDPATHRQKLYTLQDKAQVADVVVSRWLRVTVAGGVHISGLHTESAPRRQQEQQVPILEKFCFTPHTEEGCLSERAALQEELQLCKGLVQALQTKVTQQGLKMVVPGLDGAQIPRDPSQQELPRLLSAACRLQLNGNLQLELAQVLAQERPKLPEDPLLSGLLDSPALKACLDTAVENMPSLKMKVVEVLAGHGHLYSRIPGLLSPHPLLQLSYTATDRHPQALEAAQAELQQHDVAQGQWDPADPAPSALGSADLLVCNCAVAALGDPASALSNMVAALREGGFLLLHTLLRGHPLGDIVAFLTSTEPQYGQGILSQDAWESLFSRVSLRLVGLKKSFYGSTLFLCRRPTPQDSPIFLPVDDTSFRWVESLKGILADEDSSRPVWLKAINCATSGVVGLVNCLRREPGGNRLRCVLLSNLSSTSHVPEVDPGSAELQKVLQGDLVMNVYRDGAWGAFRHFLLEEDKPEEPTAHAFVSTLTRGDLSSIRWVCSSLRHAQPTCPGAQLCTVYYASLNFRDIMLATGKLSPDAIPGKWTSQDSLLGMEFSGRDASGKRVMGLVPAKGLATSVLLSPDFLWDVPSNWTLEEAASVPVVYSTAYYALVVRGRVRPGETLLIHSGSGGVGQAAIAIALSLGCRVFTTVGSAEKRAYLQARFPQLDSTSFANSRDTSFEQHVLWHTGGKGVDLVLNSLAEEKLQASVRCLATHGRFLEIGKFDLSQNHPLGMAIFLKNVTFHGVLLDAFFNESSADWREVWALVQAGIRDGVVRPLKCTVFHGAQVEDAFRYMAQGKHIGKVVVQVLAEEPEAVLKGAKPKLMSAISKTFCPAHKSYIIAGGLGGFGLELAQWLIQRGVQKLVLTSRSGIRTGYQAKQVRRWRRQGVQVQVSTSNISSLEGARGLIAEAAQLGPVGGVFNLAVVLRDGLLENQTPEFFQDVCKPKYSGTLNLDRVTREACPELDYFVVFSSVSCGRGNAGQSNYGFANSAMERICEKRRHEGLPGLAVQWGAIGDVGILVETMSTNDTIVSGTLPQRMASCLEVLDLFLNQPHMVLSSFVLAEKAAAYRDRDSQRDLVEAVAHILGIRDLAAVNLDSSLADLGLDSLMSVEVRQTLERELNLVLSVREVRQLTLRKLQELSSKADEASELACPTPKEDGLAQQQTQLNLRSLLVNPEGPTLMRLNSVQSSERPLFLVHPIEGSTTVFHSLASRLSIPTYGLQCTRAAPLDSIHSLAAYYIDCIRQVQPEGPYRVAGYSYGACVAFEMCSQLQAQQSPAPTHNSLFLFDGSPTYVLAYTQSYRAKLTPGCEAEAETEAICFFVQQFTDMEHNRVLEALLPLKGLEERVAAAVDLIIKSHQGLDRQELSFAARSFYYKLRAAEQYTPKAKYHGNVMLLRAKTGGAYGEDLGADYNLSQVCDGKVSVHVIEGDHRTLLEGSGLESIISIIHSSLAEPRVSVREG

Consider `CC(C)(C)c1cc(O)c(C(C)(C)C)cc1O`, for which the half-maximal activity concentration (AC50) (in general, the midpoint of the concentration-response curve, whichever way the signal moves) was 81.7 µM (active) in [1]; 50 µM (active) in experiment [2]; 78.8 µM (active) in experiment [5]; 78.1 µM (active) in experiment [6]; 77.4 µM (active) in experiment [7]; 77.7 µM (active) in experiment [8]. The half-maximal activity concentration (AC50) is 50 µM (active) in experiment [9], 90.3 µM (active) in [11] and 73.6 µM (active) in experiment [13]. The result in experiment [3], in [4], in experiment [10], in experiment [12] and in experiment [14] was inactive.

As to `CC1(C)NC(=O)NC1=O`, the call in experiment [1], in experiment [2], in [3], in [4], in experiment [5] and in experiment [6] was inactive. The compound was called inactive in [15], in experiment [7], in experiment [8], in [9], in [11] and in experiment [12]. Also, the outcome in experiment [13], in experiment [16] and in [14] was inactive.

As for `CCCCOC(=O)CCCCCCCCC(=O)OCCCC`, the compound was classed as inactive in [1], in experiment [2], in experiment [4], in experiment [17], in [5] and in experiment [6]. The call in experiment [15], in experiment [7], in [8], in experiment [9], in experiment [11] and in experiment [12] was inactive. In addition, the call in experiment [13], in [16], in experiment [18] and in experiment [14] was inactive.

As to `O=c1c(O)c(-c2ccc(O)c(O)c2)oc2cc(O)cc(O)c12`, the compound was called inactive in experiment [1], in experiment [2], in [4], in [17], in experiment [5] and in experiment [7]. The compound was called inactive in [8], in [9], in experiment [12], in experiment [13], in experiment [18] and in [14]. The AC50 in experiment [6] is 80 µM (active); in experiment [15], 0.634 µM (active); in experiment [16], 76.7 µM (active).

As for `Cc1ccc(C(C)C)c(O)c1`, the outcome in [1], in experiment [2], in experiment [3], in experiment [4], in experiment [5] and in [6] was inactive. The compound was classed as inactive in experiment [15], in experiment [8], in experiment [9], in [11], in experiment [12] and in [13]. Further, the compound was classed as inactive in experiment [16], in experiment [18] and in [14].

Take `C=CCOC(=O)c1ccccc1C(=O)OCC=C`: the outcome in [1], in experiment [2], in [4], in [17], in experiment [5] and in experiment [6] was inactive. For the same compound, the call in experiment [8], in experiment [9], in [11], in experiment [12], in experiment [13] and in experiment [18] was inactive. For the same compound, the result in [14] was inactive. Moreover, the AC50 in experiment [15] was 50 µM (active).
